We go through 14 compounds from PubChem BioAssay (Tox21).

Assay [1] can be described thus: qHTS assay for small molecule agonists of the p53 signaling pathway - cell viability (AID 651633; calls by dose curve; note: nearly all actives have a fitted effect of over 30% in size; note: potency is the fitted concentration of half-maximal effect). In short, it runs like this:
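p53RE-bla cells, seeded at 4,000 per well and rested 5 h at 37 C/5% CO2, received compounds in DMSO for 16 h at 37 C. CellTiter-Glo was then added, and luminescence was read after 30 min at room temperature to gauge cytotoxicity.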

Assay [2] can be described thus: qHTS assay for small molecule disruptors of the mitochondrial membrane potential - cell viability (AID 720634; calls by dose curve;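 note: human HepG2 liver cancer cells; series mostly up to about 83 µM; nearly all actives have a fitted effect of over 20% in size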). The gist of the method:
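Human hepatoma HepG2 cells were treated for 1 hr with test chemicals, then given m-MPI dye and CellTiter-Glo. Cell viability reflects luminescence proportional to cellular ATP.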
In general terms: Quantitative high-throughput screening tests each substance at several concentrations.

Assay [3] in a line: qHTS assay for small molecule disruptors of the mitochondrial membrane potential (AID 720635). Note: potency is the fitted concentration of half-maximal effect. In short, it runs like this: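 HepG2 cells (2,000/well) attached overnight at 37C, then took compound for 1 hr at 37C, 5% CO2. Mito-MPS dye was added for 30 min; fluorescence was read at 490/535 nm (monomers) and 540/590 nm (aggregates).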
Assay [4] can be described thus: qHTS assay to test for compound auto fluorescence at 590 nm (red) in HepG2 cells (AID 720674). The gist of the method:
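Rose Bengal sodium served as the red fluorophore standard. HepG2 monolayers (overnight attachment, MEM with 10% FBS) were exposed to test compounds for 1 hr at 37 C and read at Ex 540/Em 590 nm.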

Assay [5] is described as follows: qHTS assay to test for compound auto fluorescence at 535 nm (green) in HepG2 cells (AID 720675).
Assay [6] can be described thus: qHTS assay to test for compound auto fluorescence at 460 nm (blue) in HEK293 cells (AID 720678). In short, it runs like this: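 HEK293 cells (2,000/well, medium with 10% dialyzed FBS) attached 4-5 hr, then exposed to compound overnight at 37C, 5% CO2. Blue fluorescence read at 405/460 nm, with triamterene as reference fluorophore.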
Assay [7] can be described thus: qHTS assay to test for compound auto fluorescence at 590 nm (red) in HEK293 cells (AID 720679). The gist of the method:
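HEK293 cells (2,000/well, 10% dialyzed FBS) attached 4-5 hr, then dosed with compound or DMSO and incubated overnight at 37C, 5% CO2. Red fluorescence read at 540/590 nm, Rose Bengal sodium as reference fluorophore.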

The nature of assay [8]: qHTS assay to test for compound auto fluorescence at 535 nm (green) in HEK293 cells (AID 720680).
A short description of assay [9]: qHTS assay to test for compound auto fluorescence at 460 nm (blue) in HEK293 cell free culture (AID 720681). In short, it runs like this:
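Test compounds were pinned into cell-free culture medium (DMEM with 10% FBS) and fluorescence was read directly at Ex/Em 405/460 nm. Signals were expressed as fluorescence equivalents of triamterene, with DMSO vehicle as control.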

Assay [10] in a line: qHTS assay to test for compound auto fluorescence at 535 nm (green) in HEK293 cell free culture (AID 720682). The gist of the method:
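DMEM + 10% FBS, cell-free; cpd or DMSO pinned in; Ex485/Em535 read; output as fluorescein-equivalent signal.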

Assay [11] can be described thus: qHTS assay to test for compound auto fluorescence at 590 nm (red) in HEK293 cell free culture (AID 720683). The gist of the method:
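Tox21 10K library compounds were pinned into cell-free DMEM with 10% FBS and fluorescence was read at excitation 540 nm. Activity is expressed as Rose Bengal sodium equivalency.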

A short description of assay [12]: qHTS assay to test for compound auto fluorescence at 590 nm (red) in HepG2 cell free culture (AID 720684). In short, it runs like this: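 Measured in medium alone (MEM containing 10% FBS) following pintool addition of compound; emission at 590 nm with 540 nm excitation, referenced to Rose Bengal sodium.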
A short description of assay [13]: qHTS assay to test for compound auto fluorescence at 460 nm (blue) in HepG2 cell free culture (AID 720685). In short, it runs like this:
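Compound (23 nL) or DMSO pinned into cell-free MEM with 10% FBS; blue fluorescence read at 405/460 nm excitation/emission, expressed as auto-fluorescence equivalency to triamterene.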

The nature of assay [14]: qHTS assay to test for compound auto fluorescence at 535 nm (green) in HepG2 cell free culture (AID 720686).
A short description of assay [15]: qHTS assay to test for compound auto fluorescence at 460 nm (blue) in HepG2 cells (AID 720687). The gist of the method:
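Cells (2,000/well in MEM with 10% FBS) attached overnight at 37 C, then were exposed to compound or DMSO for 1 hr at 37 C, 5% CO2. Fluorescence read at Ex/Em 405/460 nm, expressed as triamterene-equivalent signal.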

A short description of assay [16]: qHTS assay for small molecules that induce genotoxicity in human embryonic kidney cells expressing luciferase-tagged ATAD5 (AID 651632). Note: nearly all actives have a fitted effect of over 15% in size. Note: potency is the fitted concentration of half-maximal effect. In short, it runs like this: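 Genotoxicity read-out via ATAD5-luciferase: HEK293T cells, 16 hr compound incubation at 37C, Amplite detection.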
A short description of assay [17]: qHTS assay for small molecules that induce genotoxicity in human embryonic kidney cells expressing luciferase-tagged ATAD5 - cell viability (AID 651634; calls by dose curve; note: nearly all actives have a fitted effect of over 25% in size; note: potency is the fitted concentration of half-maximal effect). The gist of the method:
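Live-cell protease activity (CellTiter-Fluor, fluorescence) indicates viability. HEK293T cells with luciferase-tagged ATAD5; 15.5 hr compound treatment at 37C.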

The target in assay [18] is Glucocorticoid receptor (Homo sapiens) (UniProt P04150). Nature of the assay: qHTS assay to identify small molecule agonists of the glucocorticoid receptor (GR) signaling pathway (AID 720691; active = well fitted activation curve with a large enough effect in the signal ratio in the repeat runs, not every such curve was filed as active; the % refers to the signal ratio). In short, it runs like this: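 Beta-lactamase reporter activity, read as fluorescence intensity, was measured in GR-bla HeLa cells exposed to compounds for 18 h at 37 C and then loaded with LiveBLAzer B/G FRET substrate for 2 h at room temperature.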

The target is the same in assay [19]. The assay is described as follows: qHTS assay to identify small molecule antagonists of the glucocorticoid receptor (GR) signaling pathway (AID 720692; active = well fitted inhibition curve with a large enough effect in the signal ratio in the repeat runs, not every such curve was filed as active; the % refers to the signal ratio). In short, it runs like this:
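Fluorescence from cleaved LiveBLAzer B/G FRET substrate reports GRE-driven beta-lactamase in HeLa cells; compounds are tested against 5 nM dexamethasone (final) over 18 h at 37 C, substrate incubation 2 h at room temperature.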

Assay [20] is described as follows: qHTS assay for small molecule agonists of the p53 signaling pathway (AID 651631; calls by dose curve; note: nearly all actives have a fitted effect of over 15% in size). The gist of the method: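 Testing took place in human colorectal HCT-116 cells with stable p53RE-driven beta-lactamase. After 16 h of compound exposure at 37 °C, a FRET substrate was added and fluorescence recorded 2 h later.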

Several values for one entry are separate records, joined by “and”; a condition that tells them apart may be missing. Equal entries are not always repeated. Records with an inconclusive call do not appear. Activity calls are given as the source filed them. Unless noted, calls come from the whole dose curve; as a rule, active = well fitted curve in the direction sought with a large enough effect in the repeat runs; inconclusive = weak or mixed curves; inactive = no such curve, though single readings can be large; an effect the other way counts as inactive or inconclusive.

Chain of Glucocorticoid receptor (Homo sapiens) (P04150 whole entry, looked up): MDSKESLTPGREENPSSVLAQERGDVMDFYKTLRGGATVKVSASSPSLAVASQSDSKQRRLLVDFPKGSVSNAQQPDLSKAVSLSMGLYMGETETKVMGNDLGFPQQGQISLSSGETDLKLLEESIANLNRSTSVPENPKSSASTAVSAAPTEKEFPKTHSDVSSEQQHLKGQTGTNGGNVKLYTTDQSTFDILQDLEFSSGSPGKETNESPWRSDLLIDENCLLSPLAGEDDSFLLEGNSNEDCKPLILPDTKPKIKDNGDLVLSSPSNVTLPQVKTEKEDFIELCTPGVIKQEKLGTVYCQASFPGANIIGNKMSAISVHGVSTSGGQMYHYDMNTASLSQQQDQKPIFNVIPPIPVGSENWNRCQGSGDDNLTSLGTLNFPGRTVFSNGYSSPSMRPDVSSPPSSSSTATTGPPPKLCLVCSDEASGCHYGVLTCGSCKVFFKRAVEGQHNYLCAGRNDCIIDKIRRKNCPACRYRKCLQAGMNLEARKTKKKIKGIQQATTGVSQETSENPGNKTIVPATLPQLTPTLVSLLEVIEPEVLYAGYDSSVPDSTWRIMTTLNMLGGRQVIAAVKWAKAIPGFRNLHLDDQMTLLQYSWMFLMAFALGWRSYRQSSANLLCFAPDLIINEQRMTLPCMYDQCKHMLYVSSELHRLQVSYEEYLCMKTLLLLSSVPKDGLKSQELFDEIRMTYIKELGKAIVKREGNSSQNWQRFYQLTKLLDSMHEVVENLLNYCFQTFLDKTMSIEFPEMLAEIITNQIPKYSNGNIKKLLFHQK

Take `O=c1c(-c2ccc(O)cc2)coc2cc(O)cc(O)c12`: the Potency entry in assay [1] and in assay [2] was “inactive” each time. For the same compound, in [3], the Potency is 5.96 µM (active) and 1.07 µM (active) and 8.63 µM (active). Moreover, the compound was classed as inactive in [4], in assay [5], in [6], in assay [7], in assay [8] and in [9]. Moreover, the compound was called inactive in assay [10], in [11], in assay [12], in [13], in assay [14] and in [15].

For `CC(=O)/C=C/C1=C(C)CCCC1(C)C`, the Potency result in [16], in assay [1], in assay [17] and in assay [2] was “inactive” throughout. The compound was called inactive in assay [5], in assay [6], in assay [7], in assay [8], in [9] and in assay [10]. In addition, the result in [11], in assay [12], in [13], in assay [14] and in assay [15] was inactive.

Turning to `NC(=O)N1c2ccccc2C=Cc2ccccc21`, the Potency result in assay [16], in [1], in assay [17], in [2] and in assay [3] was “inactive” throughout. Besides, the call in [4], in assay [6], in assay [7], in [8], in assay [9] and in assay [10] was inactive. Moreover, the result in assay [11], in assay [12], in assay [13], in assay [14] and in assay [15] was inactive.

In the case of `CC(C)(C)CC(C)(C)c1ccc(O)c(-n2nc3ccccc3n2)c1`, the Potency result in assay [16], in assay [17], in assay [2], in [18] and in assay [19] was “inactive” throughout. Also, the Potency was 49.2 µM (active) and 48.6 µM (active) in [1]; 10.6 µM (active) and 24.7 µM (active) and 30.6 µM (active) in assay [3]. Besides, the outcome in assay [4], in [5], in [6], in assay [7], in [8] and in assay [9] was inactive. In addition, the compound was called inactive in assay [10], in [11], in [12], in assay [13], in assay [14] and in assay [15].

As for `Cc1c(N(C)C)c(=O)n(-c2ccccc2)n1C`, the Potency result in assay [16], in [1], in [17], in assay [2], in assay [3] and in [18] was “inactive” throughout. For the same compound, the Potency entry in assay [19] was “inactive”. Besides, the call in assay [4], in [6], in [7], in assay [8], in assay [9] and in assay [10] was inactive. The compound was called inactive in assay [11], in [12], in [13], in assay [14] and in [15].

As for `Nc1ccc(N=Nc2ccccc2)c(N)n1`, the Potency in [16] is 11.9 µM (active) and 8.68 µM (active) and 9.69 µM (active); in assay [17] it was 23.7 µM (active) and 54.8 µM (active); in assay [3], 10.6 µM (active) and 30.8 µM (active) and 19.3 µM (active). The Potency result in assay [1] and in assay [2] was “inactive” throughout. Moreover, the compound was called inactive in assay [6], in assay [7], in assay [8], in assay [9], in assay [10] and in [11]. In addition, the result in assay [12], in [13], in assay [14] and in assay [15] was inactive.

On to `CCn1cc(C(=O)O)c(=O)c2ccc(C)nc21`, for which the Potency entry in [16], in assay [2] and in [3] was “inactive” in each case. Also, the result in assay [4], in [6], in [7], in assay [8], in [9] and in assay [10] was inactive. Besides, the outcome in [11], in [12], in assay [13], in [14] and in assay [15] was inactive.

Regarding `NC(=O)N/N=C/c1ccc([N+](=O)[O-])o1`, the Potency entry in assay [20], in assay [16], in [1], in assay [2] and in [19] was “inactive” each time. In addition, the Potency in assay [3] was 15.4 µM (active). Moreover, the outcome in assay [4], in [6], in assay [7], in assay [8], in [9] and in assay [10] was inactive. Moreover, the compound was classed as inactive in [11], in assay [12], in assay [13], in [14] and in [15].

On to `O=C(O)CN(CC(=O)O)CC(=O)O`, for which the Potency entry in assay [20], in assay [16], in [1], in assay [17] and in assay [19] was “inactive” each time. Further, the result in assay [4], in [5], in assay [6], in assay [7], in assay [8] and in assay [9] was inactive. Also, the result in assay [10], in [11], in [12], in assay [13], in assay [14] and in assay [15] was inactive.

As to `CN/C(=C\[N+](=O)[O-])NCCSCc1ccc(CN(C)C)o1`, the Potency result in assay [20], in assay [16], in assay [1], in assay [2], in [3] and in [18] was “inactive” throughout. Also, the Potency result in assay [19] is “inactive”. In addition, the compound was called inactive in assay [4], in [5], in assay [6], in assay [7], in [8] and in [9]. For the same compound, the outcome in [10], in assay [11], in assay [12], in [13], in assay [14] and in assay [15] was inactive.

As for `CCCCCCCCCCCCCCCCCC(=O)OCC(O)CO` (stereo not given), the Potency entry in [16], in assay [1], in assay [17], in assay [2], in assay [3] and in assay [18] was “inactive” throughout. Also, the Potency entry in assay [19] was “inactive”. Also, the call in assay [4], in [6], in assay [7], in assay [8], in [9] and in assay [10] was inactive. Moreover, the result in assay [11], in [12], in [13], in [14] and in assay [15] was inactive.

Consider `COC(=O)c1ccc(O)cc1`, for which the Potency entry in assay [20], in [16], in assay [1], in [17] and in assay [19] was “inactive” in each case. In addition, the compound was called inactive in assay [5], in [6], in assay [7], in assay [8], in [9] and in [10]. For the same compound, the compound was classed as inactive in [11], in assay [12], in [13], in [14] and in [15].

Take `NC(N)=NC(N)=NCCc1ccccc1`: the Potency entry in assay [16], in [1], in [17], in assay [2], in assay [3] and in [19] was “inactive” in each case. In addition, the result in assay [5], in [6], in [7], in assay [8], in assay [9] and in assay [10] was inactive. Also, the compound was classed as inactive in assay [11], in assay [12], in [13], in assay [14] and in [15].

Consider `C[C@]12CC[C@@H]3c4ccc(O)cc4CC[C@H]3[C@@H]1CCC2=O`, for which the Potency entry in assay [17] and in assay [2] was “inactive” each time. In addition, the Potency in assay [3] was 13.3 µM (active) and 6.87 µM (active). The compound was classed as inactive in assay [5], in assay [6], in assay [7], in assay [8], in assay [9] and in [10]. Further, the result in assay [11], in assay [12], in [13], in [14] and in [15] was inactive.
